PubChem BioAssay AID651871 (Sanford-Burnham Center for Chemical Genomics, 2012)
Values joined by “and” are separate entries in the source; they are usually repeats but may differ in a detail not shown here. Identical values can stand only once.

System: H9c2
Assay: protection of cardiomyocytes from stress damage, SAR follow-up, cell-based, panel, H9c2 and HL-1, ATP luminescence, set 2 (AID 651871);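 also: cells exposed to stressor for 2 h before ATP readout; reference of the scale not given here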
Conditions: H9c2/HL-1 cardiomyocytes, 2-deoxyglucose stress, with 2-deoxyglucose; run 2, at 79 µM (top of the series)

Compound | activity (protection/inhibition)
COc1ccc2nc(-c3cc(OC)c(OC)c(OC)c3)cc(C(=O)NCC(=O)Nc3ccc(C(C)=O)cc3)c2c1 | 82.4%
CCOC(=O)c1cccc(NC(=O)CNC(=O)c2cc(-c3cc(OC)c(OC)c(OC)c3)nc3ccccc23)c1 | 78.5%
COc1ccc2c(c1OC)C(=O)N1c3ccccc3C(=O)N(Cc3cccc(Cl)c3Cl)C21 (stereo not drawn) | 53% and 81.7% and -4.06%
